Experimental data published in PubChem BioAssay (NCATS).
“And” between values parts separate entries of the source, which are not always exact repeats. Equal values may be shown once. Unmarked numbers belong to inactive results. Records with an inconclusive call do not appear. The source made the active and inactive calls. Unless noted, calls follow the shape of the dose curve; as a rule, active = well fitted curve in the direction sought with a large enough effect; inconclusive = small, poorly fitted or top-dose-only effect, or another doubt; inactive = no such curve, though single readings can be large; an effect the other way counts as inactive or inconclusive.

Tests used:
[1] = qHTS assay to identify inhibitors of the type 1 interferon - major histocompatibility complex class I in skeletal muscle: Counter screen cell viability and HiBit confirmation (AID 1347412); conditions: iHSKM muscle cells + IFN-b, HiBiT or CellTiter-Glo, 24 h; for activity change, negative = inhibition: at 45.9 µM (top of the series); also: potency is read from the fitted curve at half-maximal effect; as to activity change, negative = inhibition: % is scaled to controls: 0 for no effect and ±100 for the full control effect; as to all read-outs here: nearly all actives have a fitted effect of over 60% in size
Outline: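 After 24 h with human IFN-beta (4 ng/ml) and compound titrations (top 46 uM final, 1:3, 12 points), HLA-B HiBit myoblasts were lysed for either Nano-Glo HiBiT luminescence or CellTiter Glo viability on paired plates.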

[2] = Drug repurposing screens with cells derived from glioblastoma tumor samples (AID 1345199); conditions: GBM patient neurospheres viability, ATP luminescence, 48 h; also: nearly all actives have a fitted effect of over 40% in size; also: potency is read from the fitted curve at half-maximal effect; as to activity, negative = cell killing: % is scaled to controls: 0 for no effect and ±100 for the full control effect
Outline: (§1)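 Primary testing used CD133+ neurospheres from four GBM patients, seven concentrations, 48 h exposure and ATP-based viability; confirmation added three slower-growing patient lines.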

[3] = tested on: astro; assay: as above; conditions: viability, ATP luminescence, 48 h; series mostly up to 45.9 µM
Outline: as §1

[4] = target: Nuclear receptor subfamily 1 group I member 2 (Rattus norvegicus) (UniProt Q9R1A7); assay: qHTS assay for small molecule activators of the rat pregnane X receptor (rPXR) signaling pathway (AID 651751; call rule not given here; also: 0% is about no effect); conditions: rPXR reporter cells, luciferase (One-Glo), 24 h
[5] = qHTS assay for small molecule activators of the human pregnane X receptor (PXR) signaling pathway (AID 720659; call rule not given here; also: 0% is about no effect); conditions: DPX-2 HepG2 CYP3A4-luciferase, 24 h; series mostly up to 92.3 µM
[6] = at 45.9 µM (top of the series), tumour line B
[7] = at 45.9 µM (top of the series), tumour line D
[8] = at 46.1 µM (top of the series), tumour line C
[9] = at 46 µM (top of the series), tumour line A

Sequence of Nuclear receptor subfamily 1 group I member 2 (Rattus norvegicus) (Q9R1A7 whole entry, looked up): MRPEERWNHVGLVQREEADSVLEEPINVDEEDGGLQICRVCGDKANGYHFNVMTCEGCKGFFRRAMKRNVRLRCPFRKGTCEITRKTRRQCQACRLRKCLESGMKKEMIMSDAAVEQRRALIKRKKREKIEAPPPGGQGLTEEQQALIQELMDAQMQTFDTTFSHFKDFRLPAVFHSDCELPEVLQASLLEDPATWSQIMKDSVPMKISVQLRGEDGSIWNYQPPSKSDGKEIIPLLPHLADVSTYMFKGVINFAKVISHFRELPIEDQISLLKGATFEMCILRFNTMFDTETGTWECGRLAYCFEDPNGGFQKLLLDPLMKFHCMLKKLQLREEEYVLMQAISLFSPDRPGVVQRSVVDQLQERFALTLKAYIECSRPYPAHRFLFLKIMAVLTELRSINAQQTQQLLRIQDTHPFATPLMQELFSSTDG

For `O=C1C(SCCO)=C(SCCO)C(=O)c2ccccc21`, which Potency ([1]; HiBiT) is on record?
Its Potency is 2.79 µM (active).

And the Potency ([1]; Viability)?
Its Potency is 4.97 µM (active).

With `O=S(=O)(c1cccc2c(I)cccc12)N1CCCNCC1` as the compound, how does the activity change, negative = inhibition ([1]; HiBiT) read?
Its activity change, negative = inhibition is -4.28%.

What about the activity change, negative = inhibition ([1]; Viability) of the same compound?
Its activity change, negative = inhibition is -12.4%.

With `O=C(Nc1ccncc1)c1cc([N+](=O)[O-])ccc1Cl` as the compound, how does the Potency ([1]; HiBiT) read?
Its Potency is 15.7 µM (active).

What about the activity change, negative = inhibition ([1]; Viability) of the same compound?
Its activity change, negative = inhibition is -27.4%.

What does the source list for `CN1[C@@H](CC(=O)c2ccccc2)CCC[C@H]1C[C@H](O)c1ccccc1`?
activity, negative = cell killing [2, 6]: -7.77%; activity, negative = cell killing [2, 7]: -23.7%; activity, negative = cell killing [2, 8]: 11.9%; Potency ([2]; tumour line A): 10 µM (active); Potency [3]: inactive

Which max response [4] does the source give for `O=C(Nc1ccccc1)c1cc([N+](=O)[O-])ccc1Cl` here?
The max response was -1.59%.

For `COc1ccc(/C=C2\COc3ccc(C)cc3C2=O)cc1O`, which Potency ([1]; HiBiT) is on record?
The Potency was 14 µM (active).

What about the activity change, negative = inhibition ([1]; Viability) of the same compound?
The activity change, negative = inhibition was -21.6%.

What does the source list for `C=CCN1C(=O)C(CC(C)C)NC1=S` (centres undefined)?
activity, negative = cell killing [2, 6]: -28.5% and -13.5%; activity, negative = cell killing [2, 7]: -8.69% and -21.9%; activity, negative = cell killing [2, 9]: -6.38% and -35.5%; activity, negative = cell killing [2, 8]: -6.48% and -20.2%

With `C[N+](C)(C)CCOP(=O)(O)OP(=O)([O-])OC[C@H]1O[C@@H](n2ccc(N)nc2=O)[C@H](O)[C@@H]1O` as the compound, how does the activity, negative = cell killing [2, 6] read?
The activity, negative = cell killing was -6.25% and -7.43%.

And the activity, negative = cell killing [2, 7]?
The activity, negative = cell killing was -2.69% and -5.13%.

What about the activity, negative = cell killing [2, 9] of the same compound?
Its activity, negative = cell killing is -13.9%.

And the activity, negative = cell killing [2, 8]?
Its activity, negative = cell killing is -5.84% and 8.06%.

For `O=[N+]([O-])c1ccc2c(c1)S(=O)(=O)C=C2`, which Potency ([1]; HiBiT) is on record?
Its Potency is 1.76 µM (active).

Which Potency [3] does the source give for `CC(=O)[C@]1(O)Cc2c(O)c3c(c(O)c2[C@@H](O[C@H]2C[C@H](N)[C@H](O)[C@H](C)O2)C1)C(=O)c1c(O)cccc1C3=O` here?
The Potency was 501 nM (active) and 562 nM (active).

What does the source list for `CC(C)(C)c1ccc(S(=O)(=O)/C=C/C#N)cc1`?
Potency ([1]; HiBiT): 2.79 µM (active); Potency ([1]; Viability): 11.1 µM (active)

With `O=C(O)[C@H](O)[C@@H](O)[C@H](O)[C@H](O)CO` as the compound, how does the activity, negative = cell killing [2, 6] read?
Its activity, negative = cell killing is -3.35% and -2.21%.

What about the activity, negative = cell killing [2, 7] of the same compound?
Its activity, negative = cell killing is -11.3% and 8.58%.

What about the activity, negative = cell killing [2, 9] of the same compound?
Its activity, negative = cell killing is -25.5% and -7.46%.

What about the activity, negative = cell killing [2, 8] of the same compound?
Its activity, negative = cell killing is 0.0662% and -1.71%.

And the outcome [5]?
Its outcome is “inactive”.

Which activity change, negative = inhibition ([1]; Viability) does the source give for `N#C/C(=C\c1ccc(-c2cc(Cl)ccc2Cl)o1)C(=O)Nc1cccc2ncccc12` here?
Its activity change, negative = inhibition is -18.8%.

What does the source list for `CN(C)CCC(c1ccc(Cl)cc1)c1ccccn1` (centres undefined)?
max response [4]: 3.17%; outcome [5]: inactive

What does the source list for `CC[C@H]1OC(=O)[C@H](C)[C@@H](O[C@H]2C[C@@](C)(OC)[C@@H](O)[C@H](C)O2)[C@H](C)[C@@H](O[C@@H]2O[C@H](C)C[C@H](N(C)C)[C@H]2O)[C@](C)(O)C[C@@H](C)C(=O)[C@H](C)[C@@H](O)[C@]1(C)O`?
activity, negative = cell killing [2, 6]: -22.6% and -12%; activity, negative = cell killing [2, 7]: -9.85% and -27.5%; activity, negative = cell killing [2, 8]: -1.15% and -24.2%; Potency [3]: inactive

For `O=C(O)COc1ccc(C(=O)c2cccs2)c(Cl)c1Cl`, which activity, negative = cell killing [2, 6] is on record?
Its activity, negative = cell killing is -12.4% and -10%.

What about the activity, negative = cell killing [2, 7] of the same compound?
Its activity, negative = cell killing is -10.2% and 1.54%.

What about the activity, negative = cell killing [2, 9] of the same compound?
Its activity, negative = cell killing is -22.1% and -29.6%.

And the activity, negative = cell killing [2, 8]?
The activity, negative = cell killing was -20.3% and -8.25%.

What about the Potency [3] of the same compound?
Its Potency is “inactive”.

For `OCC1O[C@H]([S-])[C@H](O)[C@@H](O)[C@@H]1O.[Au+]` (some centres undefined), which activity change, negative = inhibition ([1]; Viability) is on record?
Its activity change, negative = inhibition is -5.66%.
